MEKK3 PB1 HTS: modulators (inhibitors or enhancers) of MEK5 binding to human MEKK3 PB1 domain; Q99759; bead-based flow cytometry, Alexa488-MEK5 binding to MEKK3; actives lie on both sides; 0 = blocked by unlabeled MEK5, 100 = vehicle; binding response (% of control), % at 10 µM; 290,000 compounds, 1.4% hits;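 active means binding response more than 3 SD above or below the average of its plate-row segment, actives on both sides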;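 further: Alexa488 bead fluorescence after subtracting the streptavidin-only scavenger bead signal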
Target sequence (Q99759 whole entry, looked up, the tested form may be a part): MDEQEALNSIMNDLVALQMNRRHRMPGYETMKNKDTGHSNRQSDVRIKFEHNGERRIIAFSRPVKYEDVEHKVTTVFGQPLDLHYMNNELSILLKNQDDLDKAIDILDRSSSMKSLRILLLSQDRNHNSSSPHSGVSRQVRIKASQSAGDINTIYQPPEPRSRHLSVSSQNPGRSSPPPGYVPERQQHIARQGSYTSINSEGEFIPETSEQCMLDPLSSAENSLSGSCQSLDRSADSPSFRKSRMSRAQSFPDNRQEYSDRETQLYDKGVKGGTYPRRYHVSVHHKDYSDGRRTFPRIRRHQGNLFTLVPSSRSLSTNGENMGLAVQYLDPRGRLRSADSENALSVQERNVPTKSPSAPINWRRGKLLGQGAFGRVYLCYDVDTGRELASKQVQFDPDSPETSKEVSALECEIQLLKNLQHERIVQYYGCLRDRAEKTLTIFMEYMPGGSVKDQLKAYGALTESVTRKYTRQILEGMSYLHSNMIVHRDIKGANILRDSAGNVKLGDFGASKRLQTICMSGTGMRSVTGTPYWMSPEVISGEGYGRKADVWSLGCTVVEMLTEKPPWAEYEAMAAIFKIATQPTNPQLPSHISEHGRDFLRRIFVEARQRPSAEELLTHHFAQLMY
CRFR2-BP antag: antagonists of CRF-binding protein/CRF-R2 receptor complex; inhibition, % at 11.8 µM; HEK293 CRF-R2/CRF-BP, CRF-induced calcium fluorescence; 350,000 compounds, 0.59% hits;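 active means inhibition of the ligand-induced calcium signal above about 50% at the single tested concentration, limit read from the data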
ABCB6 inh MLPCN: blocks the human ABCB6 transporter; Q9NP58; fluorescence ratio to DMSO, % at 10 µM; K562-ABCB6 porphyrin accumulation, flow cytometry, 1 h; hits give low values; 360,000 compounds, 0.19% hits;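 active means fluorescence ratio to DMSO below 75%, the collection mean minus 3 SD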;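 further: signal is porphyrin accumulated inside mitochondria; 100% equals median channel fluorescence of DMSO control wells; lower ratio means ABCB6 inhibition with less porphyrin fluorescence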
CRFBP-R2 agonist: agonists of human CRF-binding protein/CRF-R2 receptor complex; HEK293 CRF-R2/CRF-BP, calcium dye fluorescence (FLIPR); percent of saturating CRF peptide response; activation, % at 13.2 µM; AID 588473; 350,000 compounds, 0.46% hits;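 active means activation of at least 50%, plus an integration ratio under a set limit after plate pattern correction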;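 further: plate controls were neutral control wells without compound for no effect and CRF at EC100 for full effect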
MEKK2mut PB1 HTS: signal of MEK5 binding to mutant human MEKK2 PB1 domain. bead flow cytometry, Alexa488-MEK5 binding to MEKK2 mutant. percent response, % at 10 µM. 290,000 compounds, 0.35% hits; in the data active means percent response above about 24%, passing the limit was not always enough
MEKK2wt PB1 HTS: raises or lowers MEK5 binding to wildtype human MEKK2 PB1 domain; Q9Y2U5; bead flow cytometry, Alexa488-MEK5 binding to MEKK2 WT; actives lie on both sides; binding response (% of control), % at 10 µM; 290,000 compounds, 1.1% hits; AID 1531; in the data active means binding response below about 67% or above about 130%
Numbers without * were called inactive; [ ] = another dose, or the depositor's remark. Sampled rows, rich in hits. Any-hit rate of the full collection: about 2.9%.

`O=C(COc1ccc(Cl)cc1)N1CCN(C(=O)c2ccccc2F)CC1` gave MEKK3 PB1 HTS 103, CRFR2-BP antag -9, ABCB6 inh MLPCN 99, CRFBP-R2 agonist 0, MEKK2mut PB1 HTS 6 and MEKK2wt PB1 HTS 108.
CCNC(=S)Nc1cc(OC)c(NC(=O)c2ccco2)cc1OC was read as MEKK3 PB1 HTS 98, CRFR2-BP antag 73*, ABCB6 inh MLPCN 90, CRFBP-R2 agonist -6, MEKK2mut PB1 HTS -1 and MEKK2wt PB1 HTS 100.
Screening CC(=O)NC(c1ccc(F)c(F)c1)c1nc(-c2ccncc2)cs1 (stereo not drawn) returned ABCB6 inh MLPCN 252.
`N#C/C(N=Nc1ccccc1O)=N\Nc1ccccc1O` gave CRFR2-BP antag 97*, ABCB6 inh MLPCN 104 and CRFBP-R2 agonist 61*.
For COc1ccc(CCNC(=O)CNCCc2ccc(F)cc2)cc1 the results were MEKK3 PB1 HTS 102, CRFR2-BP antag -4, ABCB6 inh MLPCN 95, CRFBP-R2 agonist -1, MEKK2mut PB1 HTS 4 and MEKK2wt PB1 HTS 102.
For O=C(CCNC(=O)c1ccc([N+](=O)[O-])cc1)Nc1ccccc1N1CCCCC1 the results were CRFR2-BP antag -2, ABCB6 inh MLPCN 99 and CRFBP-R2 agonist 0.
For CCOC(=O)N1CCN(S(=O)(=O)c2ccc(C(=O)N(CCCN(C)C)c3nc4ccc(CC)cc4s3)cc2)CC1 the results were MEKK3 PB1 HTS 102, CRFR2-BP antag -4, ABCB6 inh MLPCN 94, CRFBP-R2 agonist 0, MEKK2mut PB1 HTS 19 and MEKK2wt PB1 HTS 133.
Screening CCOC(=O)c1cc(S(=O)(=O)Nc2ccc(F)cc2F)cn1C returned MEKK3 PB1 HTS 99, CRFR2-BP antag 72*, ABCB6 inh MLPCN 90, CRFBP-R2 agonist 0, MEKK2mut PB1 HTS -2 and MEKK2wt PB1 HTS 100.
`COc1ccc(OC)c(-c2nnc3n2N=C(c2ccc(OC)c(OCC4CC4)c2)CS3)c1` gave CRFR2-BP antag 59*, ABCB6 inh MLPCN 99 and CRFBP-R2 agonist 0.
For CC(C)c1nnc(NC(=O)C2CCCN2C(=O)Nc2ccccc2[N+](=O)[O-])s1 (stereo not drawn) the results were MEKK3 PB1 HTS 107, CRFR2-BP antag -10, ABCB6 inh MLPCN 99, CRFBP-R2 agonist 3, MEKK2mut PB1 HTS -2 and MEKK2wt PB1 HTS 105.
For CC(=O)OCc1c(C(F)(F)F)nn(C)c1Oc1ccccc1 the results were MEKK3 PB1 HTS 92, CRFR2-BP antag 20, ABCB6 inh MLPCN 92, CRFBP-R2 agonist -2, MEKK2mut PB1 HTS -11 and MEKK2wt PB1 HTS 94.
Screening COC(=O)COc1ccc(C(=O)Cn2c(NCCCO)nc3ccccc32)cc1 returned CRFR2-BP antag 4, ABCB6 inh MLPCN 96 and CRFBP-R2 agonist -2.
Screening Cc1c(/C=N/NC(=O)C(NC(=O)c2ccc3c(c2)OCO3)C(C)C)c2ccccc2n1C (stereo not drawn) returned MEKK3 PB1 HTS 115, CRFR2-BP antag -186, ABCB6 inh MLPCN 100, CRFBP-R2 agonist 96*, MEKK2mut PB1 HTS -1 and MEKK2wt PB1 HTS 94.
Screening CN1CCN(C(=O)/C(=C/c2cn(S(=O)(=O)N(C)C)c3ccccc23)NC(=O)c2ccccc2)CC1 returned MEKK3 PB1 HTS 98, CRFR2-BP antag 26, ABCB6 inh MLPCN 96, CRFBP-R2 agonist -1, MEKK2mut PB1 HTS -6 and MEKK2wt PB1 HTS 99.
Cc1ccc(OCC(=O)NNC(=S)NC(=O)c2cccs2)c(C)c1 was read as MEKK3 PB1 HTS 94, CRFR2-BP antag -15, ABCB6 inh MLPCN 97, CRFBP-R2 agonist 50*, MEKK2mut PB1 HTS -7 and MEKK2wt PB1 HTS 87.
COc1ccc(/C=C(\NC(=O)c2ccccc2)C(=O)NCCN2CCOCC2)cc1 was read as MEKK3 PB1 HTS 102, CRFR2-BP antag 0, ABCB6 inh MLPCN 101, CRFBP-R2 agonist 0, MEKK2mut PB1 HTS -6 and MEKK2wt PB1 HTS 96.

High-throughput results deposited in PubChem by several laboratories.
